Results: article PMC7862700, “An all-to-all approach to the identification of sequence-specific readers for epigenetic DNA modifications on cytosine”

Key:
Assay in all cases: DAPPL (digital affinity profiling via proximity ligation, sequencing); 10 mM Tris-HCl pH 7.5, 50 mM NaCl, 1 mM DTT, 4% glycerol, room temperature, 30 min; GST-TFs on glutathione beads, 16-mer random dsDNA library, 0.1% formaldehyde crosslink after washing; high values mean tight binding
Conditions in all cases: protein: recombinant; tags: N-terminal GST; dsDNA, one strand shown
ERF = target: T1, ERF (Homo sapiens, UniProt P50548 1-548)
T1 sequence: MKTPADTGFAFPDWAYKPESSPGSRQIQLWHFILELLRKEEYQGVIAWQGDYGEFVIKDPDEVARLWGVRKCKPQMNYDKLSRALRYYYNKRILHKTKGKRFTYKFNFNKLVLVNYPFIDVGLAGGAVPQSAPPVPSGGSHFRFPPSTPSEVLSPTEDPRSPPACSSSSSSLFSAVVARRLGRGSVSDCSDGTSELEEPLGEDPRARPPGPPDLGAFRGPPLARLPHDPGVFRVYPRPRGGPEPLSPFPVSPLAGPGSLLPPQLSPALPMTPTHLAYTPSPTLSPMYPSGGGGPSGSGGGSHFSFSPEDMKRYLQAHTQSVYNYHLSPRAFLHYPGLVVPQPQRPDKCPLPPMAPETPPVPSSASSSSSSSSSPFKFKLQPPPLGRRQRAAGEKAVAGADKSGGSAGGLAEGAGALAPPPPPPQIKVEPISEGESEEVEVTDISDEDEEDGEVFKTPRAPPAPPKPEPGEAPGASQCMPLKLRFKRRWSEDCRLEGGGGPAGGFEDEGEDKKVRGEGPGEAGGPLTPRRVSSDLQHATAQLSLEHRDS
Method in brief: (§1)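 In yeast, human transcription factors were expressed with a GST fusion, then pulled down on glutathione beads and given DNA barcodes. Pooled with a tag-only sample, they were exposed to 200 nmole of a 16-mer random double-stranded DNA library (Tris/NaCl/DTT/glycerol buffer, room temperature, 30 min), washed, crosslinked with 0.1% formaldehyde, proximity-ligated using BsaI/T4 ligase for 1 h at 37 °C, PCR-amplified and read on an Illumina NextSeq500. Each hexamer's frequency of reads for a factor, divided by the matching frequency for the tag-only sample, gives the binding signal.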

ETV3L = target: T2, ETV3L (Homo sapiens, UniProt Q6ZN32 1-361)
T2 sequence: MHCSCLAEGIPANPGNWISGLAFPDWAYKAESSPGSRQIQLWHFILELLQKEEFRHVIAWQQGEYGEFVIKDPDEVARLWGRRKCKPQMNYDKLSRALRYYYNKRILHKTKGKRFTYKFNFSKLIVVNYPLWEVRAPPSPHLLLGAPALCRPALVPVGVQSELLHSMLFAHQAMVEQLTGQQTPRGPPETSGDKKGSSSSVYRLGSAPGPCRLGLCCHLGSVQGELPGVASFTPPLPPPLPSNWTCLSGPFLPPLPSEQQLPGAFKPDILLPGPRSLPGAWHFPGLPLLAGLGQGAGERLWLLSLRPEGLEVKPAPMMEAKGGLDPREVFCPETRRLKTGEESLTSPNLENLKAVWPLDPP
Method in brief: as §1

ETS2 = target: T3, ETS2 (Homo sapiens, UniProt P15036 1-469)
T3 sequence: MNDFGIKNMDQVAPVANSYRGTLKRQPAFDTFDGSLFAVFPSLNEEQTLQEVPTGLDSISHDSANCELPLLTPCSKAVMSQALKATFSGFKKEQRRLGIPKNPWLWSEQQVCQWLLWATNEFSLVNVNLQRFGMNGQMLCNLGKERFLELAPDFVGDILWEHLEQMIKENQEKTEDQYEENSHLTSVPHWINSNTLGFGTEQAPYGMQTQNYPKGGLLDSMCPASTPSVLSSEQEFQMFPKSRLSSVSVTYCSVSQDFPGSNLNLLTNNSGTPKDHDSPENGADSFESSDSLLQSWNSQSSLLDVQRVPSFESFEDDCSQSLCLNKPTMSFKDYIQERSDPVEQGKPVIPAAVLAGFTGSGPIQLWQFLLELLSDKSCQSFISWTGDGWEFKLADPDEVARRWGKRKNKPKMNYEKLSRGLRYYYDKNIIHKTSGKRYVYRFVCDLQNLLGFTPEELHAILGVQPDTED
Method in brief: as §1

SPDEF = target: T4, SPDEF (Homo sapiens, UniProt O95238 1-335)
T4 sequence: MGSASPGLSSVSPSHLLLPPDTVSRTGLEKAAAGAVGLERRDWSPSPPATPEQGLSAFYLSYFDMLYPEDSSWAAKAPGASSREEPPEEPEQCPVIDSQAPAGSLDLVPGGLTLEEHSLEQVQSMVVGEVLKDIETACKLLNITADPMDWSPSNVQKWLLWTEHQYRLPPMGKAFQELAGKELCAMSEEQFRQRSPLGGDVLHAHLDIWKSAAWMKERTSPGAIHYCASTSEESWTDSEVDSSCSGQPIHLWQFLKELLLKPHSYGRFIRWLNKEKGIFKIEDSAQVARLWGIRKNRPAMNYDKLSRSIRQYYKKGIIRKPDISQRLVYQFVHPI
Method in brief: as §1

ETV7 = target: T5, ETV7 (Homo sapiens, UniProt Q9Y603 1-341)
T5 sequence: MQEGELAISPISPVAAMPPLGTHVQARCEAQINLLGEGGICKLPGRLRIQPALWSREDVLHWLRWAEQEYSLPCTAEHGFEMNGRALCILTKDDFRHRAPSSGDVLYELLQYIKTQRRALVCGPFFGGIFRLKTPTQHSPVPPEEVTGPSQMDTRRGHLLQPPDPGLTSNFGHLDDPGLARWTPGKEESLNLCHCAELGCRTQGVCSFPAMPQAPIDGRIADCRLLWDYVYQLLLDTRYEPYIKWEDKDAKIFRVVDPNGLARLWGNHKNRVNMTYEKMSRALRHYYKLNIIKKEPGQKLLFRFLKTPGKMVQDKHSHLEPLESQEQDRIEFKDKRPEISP
Method in brief: as §1

ELF5 = target: T6, ELF5 (Homo sapiens, UniProt Q9UKW6-2 1-255)
T6 sequence: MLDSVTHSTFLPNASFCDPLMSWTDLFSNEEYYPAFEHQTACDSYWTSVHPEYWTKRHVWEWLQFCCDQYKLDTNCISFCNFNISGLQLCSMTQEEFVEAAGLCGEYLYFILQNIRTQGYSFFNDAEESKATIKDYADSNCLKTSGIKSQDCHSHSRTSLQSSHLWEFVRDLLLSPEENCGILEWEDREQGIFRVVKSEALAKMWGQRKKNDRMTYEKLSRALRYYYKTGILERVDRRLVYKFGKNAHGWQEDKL
Method in brief: as §1

ETV3 = target: T7, ETV3 (Homo sapiens, UniProt P41162-2 1-143)
T7 sequence: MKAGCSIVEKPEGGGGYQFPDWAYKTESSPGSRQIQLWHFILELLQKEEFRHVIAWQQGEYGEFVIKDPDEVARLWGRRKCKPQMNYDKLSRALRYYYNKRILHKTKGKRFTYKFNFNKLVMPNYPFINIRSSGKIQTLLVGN
Method in brief: as §1

ETV6 = ETV6 (Homo sapiens, UniProt P41212 1-452)
Chain of ETV6 (P41212 whole entry): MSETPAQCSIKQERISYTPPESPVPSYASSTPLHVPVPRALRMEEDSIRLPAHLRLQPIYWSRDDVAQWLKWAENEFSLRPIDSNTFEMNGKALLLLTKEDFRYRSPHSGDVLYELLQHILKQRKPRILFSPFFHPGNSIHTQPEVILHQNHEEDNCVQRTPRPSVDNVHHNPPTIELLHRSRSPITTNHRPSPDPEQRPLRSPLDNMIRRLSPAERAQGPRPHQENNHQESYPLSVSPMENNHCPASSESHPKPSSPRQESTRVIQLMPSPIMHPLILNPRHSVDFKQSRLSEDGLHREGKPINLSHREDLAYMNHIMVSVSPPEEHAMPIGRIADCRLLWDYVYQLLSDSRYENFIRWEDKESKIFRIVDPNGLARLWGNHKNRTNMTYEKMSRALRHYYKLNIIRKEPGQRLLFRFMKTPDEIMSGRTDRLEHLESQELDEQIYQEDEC
Method in brief: as §1

With CTCCAC the binding signal (ERF) was 1.31 fold enrichment (6-mer frequency, TF over GST control), the binding signal (ETV3L) was 1.45 fold enrichment (6-mer frequency, TF over GST control) and the binding signal (ETS2) was 1.43 fold enrichment (6-mer frequency, TF over GST control). The binding signal (SPDEF) was 1.27 fold enrichment (6-mer frequency, TF over GST control), the binding signal (ETV7) was 1.39 fold enrichment (6-mer frequency, TF over GST control) and the binding signal (ELF5) was 1.35 fold enrichment (6-mer frequency, TF over GST control). The binding signal (ETV3) was 1.3 fold enrichment (6-mer frequency, TF over GST control) and the binding signal (ETV6) was 1.26 fold enrichment (6-mer frequency, TF over GST control).

For TACCCG, the binding signal (ERF) was 1.41 fold enrichment (6-mer frequency, TF over GST control), the binding signal (ETV3L) was 1.56 fold enrichment (6-mer frequency, TF over GST control) and the binding signal (ETS2) was 1.42 fold enrichment (6-mer frequency, TF over GST control). The binding signal (SPDEF) was 1.59 fold enrichment (6-mer frequency, TF over GST control), the binding signal (ETV7) was 1.43 fold enrichment (6-mer frequency, TF over GST control) and the binding signal (ELF5) was 1.5 fold enrichment (6-mer frequency, TF over GST control). The binding signal (ETV3) was 1.47 fold enrichment (6-mer frequency, TF over GST control) and the binding signal (ETV6) was 1.5 fold enrichment (6-mer frequency, TF over GST control).

With CCCTTA the binding signal (ERF) was 1.32 fold enrichment (6-mer frequency, TF over GST control), the binding signal (ETV3L) was 1.41 fold enrichment (6-mer frequency, TF over GST control) and the binding signal (ETS2) was 1.34 fold enrichment (6-mer frequency, TF over GST control). The binding signal (SPDEF) was 1.38 fold enrichment (6-mer frequency, TF over GST control), the binding signal (ETV7) was 1.23 fold enrichment (6-mer frequency, TF over GST control) and the binding signal (ELF5) was 1.2 fold enrichment (6-mer frequency, TF over GST control). The binding signal (ETV3) was 1.39 fold enrichment (6-mer frequency, TF over GST control) and the binding signal (ETV6) was 1.24 fold enrichment (6-mer frequency, TF over GST control).

CTCTCG was tested, and the binding signal (ERF) was 1.36 fold enrichment (6-mer frequency, TF over GST control), the binding signal (ETV3L) was 1.42 fold enrichment (6-mer frequency, TF over GST control) and the binding signal (ETS2) was 1.4 fold enrichment (6-mer frequency, TF over GST control). For the same sequence, the binding signal (SPDEF) was 1.16 fold enrichment (6-mer frequency, TF over GST control), the binding signal (ETV7) was 1.25 fold enrichment (6-mer frequency, TF over GST control) and the binding signal (ELF5) was 1.34 fold enrichment (6-mer frequency, TF over GST control). For the same sequence, the binding signal (ETV3) was 1.35 fold enrichment (6-mer frequency, TF over GST control) and the binding signal (ETV6) was 1.31 fold enrichment (6-mer frequency, TF over GST control).

TGTATG was tested, and the binding signal (ERF) was 1.31 fold enrichment (6-mer frequency, TF over GST control), the binding signal (ETV3L) was 1.23 fold enrichment (6-mer frequency, TF over GST control) and the binding signal (ETS2) was 1.26 fold enrichment (6-mer frequency, TF over GST control). The binding signal (SPDEF) was 1.35 fold enrichment (6-mer frequency, TF over GST control), the binding signal (ETV7) was 1.19 fold enrichment (6-mer frequency, TF over GST control) and the binding signal (ELF5) was 1.22 fold enrichment (6-mer frequency, TF over GST control). The binding signal (ETV3) was 1.29 fold enrichment (6-mer frequency, TF over GST control) and the binding signal (ETV6) was 1.16 fold enrichment (6-mer frequency, TF over GST control).

TGGACT was tested, and the binding signal (ERF) was 1.25 fold enrichment (6-mer frequency, TF over GST control), the binding signal (ETV3L) was 1.22 fold enrichment (6-mer frequency, TF over GST control) and the binding signal (ETS2) was 1.27 fold enrichment (6-mer frequency, TF over GST control). For the same sequence, the binding signal (SPDEF) was 1.2 fold enrichment (6-mer frequency, TF over GST control), the binding signal (ETV7) was 1.19 fold enrichment (6-mer frequency, TF over GST control) and the binding signal (ELF5) was 1.22 fold enrichment (6-mer frequency, TF over GST control). For the same sequence, the binding signal (ETV3) was 1.25 fold enrichment (6-mer frequency, TF over GST control) and the binding signal (ETV6) was 1.28 fold enrichment (6-mer frequency, TF over GST control).

In the case of TAGTAC, the binding signal (ERF) is reported as 1.13 fold enrichment (6-mer frequency, TF over GST control), the binding signal (ETV3L) is reported as 1.1 fold enrichment (6-mer frequency, TF over GST control) and the binding signal (ETS2) is reported as 1.17 fold enrichment (6-mer frequency, TF over GST control). The binding signal (SPDEF) was 1.14 fold enrichment (6-mer frequency, TF over GST control), the binding signal (ETV7) was 1.17 fold enrichment (6-mer frequency, TF over GST control) and the binding signal (ELF5) was 1.17 fold enrichment (6-mer frequency, TF over GST control). For the same sequence, the binding signal (ETV3) was 1.27 fold enrichment (6-mer frequency, TF over GST control) and the binding signal (ETV6) was 1.22 fold enrichment (6-mer frequency, TF over GST control).

For CATTTT, the binding signal (ERF) was 1.22 fold enrichment (6-mer frequency, TF over GST control), the binding signal (ETV3L) was 1.24 fold enrichment (6-mer frequency, TF over GST control) and the binding signal (ETS2) was 1.1 fold enrichment (6-mer frequency, TF over GST control). For the same sequence, the binding signal (SPDEF) was 1.06 fold enrichment (6-mer frequency, TF over GST control), the binding signal (ETV7) was 1.2 fold enrichment (6-mer frequency, TF over GST control) and the binding signal (ELF5) was 1.22 fold enrichment (6-mer frequency, TF over GST control). The binding signal (ETV3) was 1.18 fold enrichment (6-mer frequency, TF over GST control) and the binding signal (ETV6) was 1.28 fold enrichment (6-mer frequency, TF over GST control).

For TCATCT, the binding signal (ERF) was 1.21 fold enrichment (6-mer frequency, TF over GST control), the binding signal (ETV3L) was 1.22 fold enrichment (6-mer frequency, TF over GST control) and the binding signal (ETS2) was 1.2 fold enrichment (6-mer frequency, TF over GST control). For the same sequence, the binding signal (SPDEF) was 1.07 fold enrichment (6-mer frequency, TF over GST control), the binding signal (ETV7) was 1.14 fold enrichment (6-mer frequency, TF over GST control) and the binding signal (ELF5) was 1.17 fold enrichment (6-mer frequency, TF over GST control). For the same sequence, the binding signal (ETV3) was 1.19 fold enrichment (6-mer frequency, TF over GST control) and the binding signal (ETV6) was 1.22 fold enrichment (6-mer frequency, TF over GST control).
